Test [1] relates to Wnt5a (protein binding on small-molecule microarray). The experiment in a line: small molecules binding Wnt5a protein – biophysical, small-molecule microarray, 635/667 nm fluorescence, primary screen (AID 1142).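 Also: fluorescence read at 667 nm with signal to noise per printed feature.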 The conditions noted are these: 635 nm fluorescence, higher = more signal.
Test [2] is described as follows: ATP-based viability of Huh7 replicon cells – cell-based, CellTiter-Glo luminescence, basal, 48 h, cytotoxicity control for HCV replication inhibitor project, primary screen (AID 1143).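 Also: Huh7 hepatoma cells carrying a hepatitis C replication reporter with no stimulus; test concentration not given here.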 The conditions noted are these: higher = more signal, called active from +8 up or from −8 down.
The nature of test [3]: Pseudomonas biofilm growth suppression – PAO1 strain, BacTiter-Glo luminescence, LB-PBS, primary screen (AID 1144). As to conditions: P. aeruginosa PAO1 biofilm, 12 h, higher = more signal.
Test [4] is described as follows: basal CRE-LacZ reporter activity in PC12 – cell-based, unstimulated, primary screen (AID 1145). The conditions noted are these: no forskolin, luminescence, 4.5 h, higher = more signal, called active from +8 up or from −8 down.
Test [5] in a line: forskolin-driven CRE-LacZ activity in PC12 – cell-based, CRE-LacZ reporter, forskolin-stimulated, primary screen (AID 1146).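 Also: PC12 cells with 6xCRE LacZ reporter stimulated by forskolin 10 µM; beta-galactosidase reporter signal reflecting CREB driven transcription.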 As to conditions: luminescence, 4.5 h, higher = more signal, called active from +8 up or from −8 down.
Test [6] concerns the target Streptavidin (Streptomyces avidinii) (UniProt P22629). The experiment in a line: compounds binding control protein streptavidin – biophysical, small-molecule microarray, 635/667 nm fluorescence, artefact control for SMM compound annotation, primary screen (AID 1147).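 Also: signal reflects streptavidin binding to arrayed compounds as a control protein.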 The conditions noted are these: higher = more signal.
Test [7] is described as follows: probe aInhba binding on compound microarray – biochemical, small-molecule microarray, 635/667 nm fluorescence, primary screen (AID 1148).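 Also: score merges 667nm spot fluorescence with signal-to-noise for antibody binding to printed compounds.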 As to conditions: higher = more signal.
The target of test [8] is Torsin-1A (Homo sapiens) (UniProt O14656). Briefly: TOR1A wild-type binding on microarray – cell lysate, small-molecule microarray, lysate, 635/667 nm, primary screen (AID 1149). The conditions noted are these: COS7 hTOR1A-WT lysate, 635 nm fluorescence, higher = more signal.
For test [9] the target is unchanged. Briefly: torsin A mutant lysate binding on microarrays – cell lysate, small-molecule microarray, COS7 lysate, 635/667 nm fluorescence, primary screen (AID 1150).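 Also: score pools 667 nm emission and signal to noise measuring lysate protein binding.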 The conditions noted are these: COS7 hTOR1A mutant lysate, 635 nm fluorescence, higher = more signal.
Test [10] deals with Sonic hedgehog protein (Shh). The experiment in a line: Sonic hedgehog microarray binding compounds – biochemical, small-molecule microarray, 635/667 nm fluorescence, primary screen (AID 1151).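 Also: Shh protein binding to compounds spotted on small-molecule microarray slides; score combines spot fluorescence intensity with signal-to-noise across triplicate slides.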 The conditions noted are these: 635 nm fluorescence, higher = more signal.
Test [11] in a line: optical density shifts of acrAB sulA E. coli – strain DRC41, OD650, 48 h, E. coli filamentation inducer project, primary screen (AID 1152).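 Also: E. coli MC1000 strain DRC41 lacking acrAB efflux pump and sulA.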 As to conditions: higher = more signal, called active from +8 up or from −8 down.
Test [12] is described as follows: probe aLefty1 binding on compound microarray – biochemical, small-molecule microarray, 635/667 nm fluorescence, primary screen (AID 1153).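 Also: score merges spot fluorescence with signal-to-noise ratio from the scanned slide images.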 The conditions noted are these: higher = more signal.
A short description of test [13]: plasmodial surface anion channel blockers, osmotic lysis – cell-based, P. falciparum Indochina, OD700, 1 h, primary screen (AID 1154). The conditions noted are these: P. falciparum Indochina infected RBC osmotic lysis, higher = more signal, called active from +8 up or from −8 down.
A short description of test [14]: plasmodial surface anion channel blockers, osmotic lysis – cell-based, P. falciparum Indochina, OD700, 2 h, primary screen (AID 1155).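 Also: lysis reports solute entry through the parasite surface anion channel PSAC.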 The conditions noted are these: P. falciparum Indochina infected erythrocytes, higher = more signal, called active from +8 up or from −8 down.
Test [15] in a line: changes in parasitized red cell lysis, either direction – P. falciparum Indochina, OD700, 3 h, PSAC antagonist project, primary screen (AID 1156). The conditions noted are these: P. falciparum-infected erythrocytes, osmotic lysis, higher = more signal, called active from +8 up or from −8 down.
Test [16] in a line: plasmodial surface anion channel blockers, osmotic lysis – cell-based, P. falciparum Indochina, OD700, 18 h, primary screen (AID 1157). As to conditions: P. falciparum Indochina infected erythrocytes, osmotic lysis OD700, 18 h; higher = more signal, called active from +8 up or from −8 down.
Test [17] in a line: S6 kinase pathway phospho-S6 level changes – cell-based, A549, cytoblot, luminescence, serum-stimulated, primary screen (AID 1158).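 Also: serum-stimulated A549 lung adenocarcinoma cells; signal is phosphorylated S6 detected by cytoblot immunostaining with HRP secondary.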 As to conditions: 5 h, higher = more signal.
For test [18], the target named is NADPH oxidase 2 (Homo sapiens) (UniProt P04839). Briefly: compounds shifting NOX2 Amplex Red fluorescence – cell-based, HEK293-NOX2, PMA-stimulated, NOX inhibitor project, primary screen (AID 1159). Also: test concentration not given here. The conditions noted are these: 45 min, higher = more signal, called active from +8 up or from −8 down.
The target of test [19] is NADPH oxidase 4 (Homo sapiens) (UniProt Q9NPH5). Briefly: compounds shifting NOX4 Amplex Red fluorescence – cell-based, HEK293-NOX4, tetracycline-induced, NOX inhibitor project, primary screen (AID 1160). The conditions noted are these: HEK293-NOX4, Amplex Red H2O2 fluorescence, 45 min; higher = more signal, called active from +8 up or from −8 down.
For test [20], the target named is NADPH oxidase 5 (Homo sapiens) (UniProt Q96PH1). Briefly: compounds shifting NOX5 Amplex Red fluorescence – cell-based, HEK293-NOX5, NOX inhibitor project, primary screen (AID 1161). As to conditions: HEK293-NOX5, ionomycin, 45 min, higher = more signal.

The source made the active and inactive calls. Unless noted, no rule for the calls is given here.

Composite z-score and z-score data for 4 molecules are collected here from PubChem BioAssay.

NADPH oxidase 2 (Homo sapiens), sequence (P04839 whole entry, looked up): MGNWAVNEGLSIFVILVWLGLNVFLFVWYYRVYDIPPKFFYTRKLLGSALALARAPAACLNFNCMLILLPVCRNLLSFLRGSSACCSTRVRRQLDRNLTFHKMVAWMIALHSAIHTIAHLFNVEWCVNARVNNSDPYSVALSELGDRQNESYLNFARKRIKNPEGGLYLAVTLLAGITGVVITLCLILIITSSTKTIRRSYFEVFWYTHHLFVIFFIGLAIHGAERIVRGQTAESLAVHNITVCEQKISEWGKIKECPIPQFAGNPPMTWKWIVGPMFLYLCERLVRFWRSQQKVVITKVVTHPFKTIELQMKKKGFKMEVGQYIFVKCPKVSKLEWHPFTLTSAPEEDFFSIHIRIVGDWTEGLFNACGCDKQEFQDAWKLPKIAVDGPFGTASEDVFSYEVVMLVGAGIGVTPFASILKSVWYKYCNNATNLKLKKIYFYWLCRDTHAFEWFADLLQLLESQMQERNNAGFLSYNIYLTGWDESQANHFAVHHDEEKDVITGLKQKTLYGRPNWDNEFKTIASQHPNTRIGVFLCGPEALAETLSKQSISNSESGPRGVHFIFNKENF
Streptavidin (Streptomyces avidinii), sequence (P22629 whole entry, looked up): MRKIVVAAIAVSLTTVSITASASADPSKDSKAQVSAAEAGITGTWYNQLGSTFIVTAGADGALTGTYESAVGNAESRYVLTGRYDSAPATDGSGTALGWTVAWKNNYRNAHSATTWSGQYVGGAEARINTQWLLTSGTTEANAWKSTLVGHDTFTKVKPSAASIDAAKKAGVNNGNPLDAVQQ
NADPH oxidase 5 (Homo sapiens), sequence (Q96PH1 whole entry, looked up): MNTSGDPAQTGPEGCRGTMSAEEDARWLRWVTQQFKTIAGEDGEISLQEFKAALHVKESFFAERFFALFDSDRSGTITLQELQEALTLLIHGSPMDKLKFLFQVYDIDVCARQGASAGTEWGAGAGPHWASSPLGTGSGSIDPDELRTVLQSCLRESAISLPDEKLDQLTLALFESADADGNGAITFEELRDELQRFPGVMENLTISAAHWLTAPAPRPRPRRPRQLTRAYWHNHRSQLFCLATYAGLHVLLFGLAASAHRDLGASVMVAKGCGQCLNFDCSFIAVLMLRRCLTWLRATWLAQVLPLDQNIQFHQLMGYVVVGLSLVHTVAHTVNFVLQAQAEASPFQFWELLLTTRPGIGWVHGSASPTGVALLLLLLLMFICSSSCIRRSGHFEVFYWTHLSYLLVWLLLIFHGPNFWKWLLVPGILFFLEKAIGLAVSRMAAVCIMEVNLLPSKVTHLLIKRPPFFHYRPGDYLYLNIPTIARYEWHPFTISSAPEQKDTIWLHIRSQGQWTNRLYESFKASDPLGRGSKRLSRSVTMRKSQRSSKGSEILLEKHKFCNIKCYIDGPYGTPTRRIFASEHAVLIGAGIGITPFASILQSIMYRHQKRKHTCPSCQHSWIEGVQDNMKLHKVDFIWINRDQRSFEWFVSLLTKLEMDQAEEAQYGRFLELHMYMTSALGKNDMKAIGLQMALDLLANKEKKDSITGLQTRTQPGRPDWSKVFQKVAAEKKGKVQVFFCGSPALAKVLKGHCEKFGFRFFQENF
NADPH oxidase 4 (Homo sapiens), sequence (Q9NPH5 whole entry, looked up): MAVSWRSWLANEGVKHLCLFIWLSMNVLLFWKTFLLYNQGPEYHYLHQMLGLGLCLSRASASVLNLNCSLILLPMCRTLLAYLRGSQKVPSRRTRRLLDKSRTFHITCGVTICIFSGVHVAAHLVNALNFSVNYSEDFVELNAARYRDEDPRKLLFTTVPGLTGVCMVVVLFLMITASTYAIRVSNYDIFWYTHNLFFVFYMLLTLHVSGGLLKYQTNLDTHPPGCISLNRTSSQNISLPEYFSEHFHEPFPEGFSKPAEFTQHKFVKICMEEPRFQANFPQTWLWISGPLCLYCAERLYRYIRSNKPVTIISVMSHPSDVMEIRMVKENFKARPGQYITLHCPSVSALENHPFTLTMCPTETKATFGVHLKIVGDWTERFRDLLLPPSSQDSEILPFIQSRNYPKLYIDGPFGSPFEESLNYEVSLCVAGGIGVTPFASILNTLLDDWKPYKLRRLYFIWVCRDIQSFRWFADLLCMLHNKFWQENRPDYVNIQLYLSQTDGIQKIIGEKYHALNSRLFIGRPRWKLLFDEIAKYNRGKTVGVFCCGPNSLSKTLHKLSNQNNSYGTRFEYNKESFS
Torsin-1A (Homo sapiens), sequence (O14656 whole entry, looked up): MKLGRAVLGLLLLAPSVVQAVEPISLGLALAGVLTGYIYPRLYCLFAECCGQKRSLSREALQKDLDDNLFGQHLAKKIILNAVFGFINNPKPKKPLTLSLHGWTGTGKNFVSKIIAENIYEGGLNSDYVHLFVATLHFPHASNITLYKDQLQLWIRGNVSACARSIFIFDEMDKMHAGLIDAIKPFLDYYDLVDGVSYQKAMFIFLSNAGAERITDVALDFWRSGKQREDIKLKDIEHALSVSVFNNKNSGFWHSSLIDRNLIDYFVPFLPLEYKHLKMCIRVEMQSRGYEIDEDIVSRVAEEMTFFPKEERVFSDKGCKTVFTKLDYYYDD

Regarding `Cc1ccc(S(=O)(=O)N[C@@H]2COC(=O)[C@H](C)COC(=O)CC=C[C@H]2C)cc1`, the composite z-score in [1] was 0.0114; in [6], 0.134; in [7], -0.224; with Torsin-1A (Homo sapiens) [8] it was 1.06; with Torsin-1A (Homo sapiens) [9], 0.615; in [10] it was 1.91. The molecule also returned a composite z-score in test [12] of -0.0493. In addition, the z-score in [2] is 0.405 (inactive); in [3], 0.317 (inactive); in [4], 0.0676 (inactive); in test [5] it was -0.262 (inactive); in test [11] it was -0.786 (inactive); in test [13] it was 0.345 (inactive). The z-score in [14] was 0.408 (inactive); in test [15], 0.563 (inactive); in test [16], -0.0893 (inactive); in [17], -0.648; in [18] it was -0.108 (inactive); in test [19], 0.174 (inactive). Besides, in test [20], the z-score stood at 0.343.

`O=C1[C@H]2[C@H]3[C@H](O)[C@H](O)CC(=NOCc4ccccc4)[C@H]3CC[C@H]2C(=O)N1C[C@@H]1CCCO1`: the composite z-score in test [1] is 0.171; in [6], 0.295; in [7], -0.0963; in the test with Torsin-1A (Homo sapiens) [8] it was 0.95; with Torsin-1A (Homo sapiens) [9], 0.119; in [10], 0.135. In test [12], the composite z-score was 0.0455. In addition, the z-score in test [2] was -0.34 (inactive); in test [3], 0.282 (inactive); in [4], -0.298 (inactive); in [5], -0.471 (inactive); in [11] it was 0.144 (inactive); in [13], 5.97 (inactive). For the same molecule, the z-score is 0.673 (inactive) in [14]; -0.0092 (inactive) in test [15]; 0.479 (inactive) in test [16]; 0.067 in [17]; 0.421 (inactive) in test [18]; 0.511 (inactive) in [19]. Further, in test [20], the z-score was -1.46.

Turning to `CN(C)C(=O)[C@@]1(Cc2ccccc2)N=C(c2ccc(OCCCO)cc2)O[C@H]1c1ccccc1CN=[N+]=[N-]`, the composite z-score is 1.45 in test [1]; 1.5 in test [6]; 0.696 in [7]; 0.526 with Torsin-1A (Homo sapiens) [8]; 1.79 with Torsin-1A (Homo sapiens) [9]; -0.122 in [10]. The molecule further registered a composite z-score in [12] of 0.981. Moreover, the z-score in test [2] was -2.26 (inactive); in test [3], 0.456 (inactive); in [4] it was 0.974 (inactive); in test [5] it was -0.55 (inactive); in test [11], 0.374 (inactive); in [13], 14.9 (active). The z-score was 1.15 (inactive) in test [14]; 0.882 (inactive) in test [15]; 0.0009 (inactive) in test [16]; -0.474 in [17]; -1.75 (inactive) in [18]; 1.17 (inactive) in test [19]. Moreover, in test [20], the z-score came to 0.163.

On to `COC(=O)[C@H](C)NC(=O)CCC1CC(OC(=O)NCc2cccc3ccccc23)CC2(CCCC(COC(=O)NCC3CCCCC3)O2)O1` (stereo not given in full), for which the composite z-score came to 0.835 in test [1]; 0.688 in [6]; 0.0543 in [7]; 1.02 in the test with Torsin-1A (Homo sapiens) [8]; 1.05 with Torsin-1A (Homo sapiens) [9]; 1.43 in test [10]. The molecule further displayed a composite z-score in test [12] of -0.325. Besides, the z-score in [2] is -0.426 (inactive); in test [3] it was -0.803 (inactive); in test [4], 0.91 (inactive); in test [5] it was 1.76 (inactive); in test [11], -0.484 (inactive); in test [13] it was 0.994 (inactive). Besides, the z-score was -0.35 (inactive) in [14]; -0.555 (inactive) in test [15]; 0.125 (inactive) in test [16]; -0.444 in test [17]; 0.17 (inactive) in test [18]; 0.236 (inactive) in test [19]. Also, in [20], the z-score was 0.469.
